# Screens deposited in PubChem by National Center for Advancing Translational Sciences (NCATS).
# Only some compounds are listed: those with a hit (about 17% of all), similar ones and a draw of the others.
# TDP1 cell CPT: qHTS for Inhibitors of human tyrosyl-DNA phosphodiesterase 1 (TDP1): qHTS in cells in presence of CPT | AID 686979, 2013 | Potency, µM (titrated, usually from 46.2 µM), without a hit: top-dose activity change, negative = growth inhibition, most hits filed as inhibitors | chicken DT40 Tdp1-/-;hTDP1 cells + 20 nM CPT, ATP luminescence, 48 h | 420,000 compounds, 12% hits; further: on the % scale 0 is the no-effect control and ±100 the full control effect; nearly all actives have a fitted effect of over 55% in size
#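 Cell growth measured by CellTiter-Glo luminescence after a minimum 48 h, 37 C compound exposure with 20 nM CPT in Tdp1-knockout DT40 cells stably expressing hTDP1, seeded 400/well; qHTS titration format.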
# TDP1 cell noCPT: qHTS for Inhibitors of human tyrosyl-DNA phosphodiesterase 1 (TDP1): qHTS in cells in absence of CPT; Potency, µM (highest dose often 46.2 µM), for the others: at the top dose activity change, negative = growth inhibition, usual class: inhibitors; DT40 Tdp1-/- hTDP1 cells, no CPT, ATP luminescence, 48 h; 420,000 compounds, 15% hits; AID 686978, 2013; further: on the % scale 0 is the no-effect control and ±100 the full control effect; nearly all actives have a fitted effect of over 55% in size
#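 Cells were dispensed at 400 per well, compounds added by pin tool, plates incubated ≥48 hr at 37 °C, then CellTiter-Glo added for 30 min at room temperature before luminescence reading. Line: DT40 Tdp1-/- complemented with hTDP1; camptothecin omitted.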
# TDP1 block: qHTS Assay for Inhibitors of Tyrosyl-DNA Phosphodiesterase (TDP1); Potency, µM (highest dose often 130 µM), without a hit: at the highest dose activity change, negative = inhibition, most hits filed as inhibitors; 350,000 compounds, 0.28% hits; recombinant TDP1, AlphaScreen DNA substrate cleavage; Tyrosyl-DNA phosphodiesterase 1 (Homo sapiens), Q9NUW8; further: on the % scale 0 is the no-effect control and ±100 the full control effect; nearly all actives have a fitted effect of over 40% in size
# Target sequence (Q9NUW8 whole entry, looked up): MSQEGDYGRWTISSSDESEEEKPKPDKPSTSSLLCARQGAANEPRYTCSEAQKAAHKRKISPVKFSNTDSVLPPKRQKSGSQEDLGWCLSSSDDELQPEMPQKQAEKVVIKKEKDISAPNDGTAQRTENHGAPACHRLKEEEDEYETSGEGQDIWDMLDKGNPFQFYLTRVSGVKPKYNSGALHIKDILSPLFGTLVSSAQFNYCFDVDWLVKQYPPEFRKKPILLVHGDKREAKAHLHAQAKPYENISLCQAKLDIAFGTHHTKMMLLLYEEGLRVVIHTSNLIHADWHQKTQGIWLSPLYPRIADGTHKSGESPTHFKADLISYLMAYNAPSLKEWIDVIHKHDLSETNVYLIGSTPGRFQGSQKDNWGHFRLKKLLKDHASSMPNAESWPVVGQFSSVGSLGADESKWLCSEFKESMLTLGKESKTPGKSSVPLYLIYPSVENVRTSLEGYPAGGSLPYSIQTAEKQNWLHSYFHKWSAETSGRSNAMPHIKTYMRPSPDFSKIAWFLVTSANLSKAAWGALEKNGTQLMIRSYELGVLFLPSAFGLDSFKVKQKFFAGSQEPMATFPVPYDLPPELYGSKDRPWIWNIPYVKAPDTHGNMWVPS
#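 Recombinant human Tdp1 (E. coli-expressed, 1 nM final) preincubated with compounds 15 min at room temperature, then 5'-biotin/3'-phosphotyrosine-FITC DNA substrate (15 nM final) added for 5 min. AlphaScreen beads (10 ug/ml final) added 10 min; cleavage lowers signal.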
# ClpP mod: qHTS Assay for Activators of ClpP | ATP-dependent Clp protease proteolytic subunit (Bacillus subtilis (strain 168)), P80244 | purified B. subtilis ClpP, FRET peptide cleavage, 20 min | Potency, µM (titrated, usually from 57.5 µM), without a hit: at the top dose activity change, negative = active | 340,000 compounds, 1.9% hits; active means well fitted falling curve with a large enough effect; inconclusive means small, poorly fitted or top-dose-only effect; inactive means no such curve, though single readings can be large or run the other way; further: the source files actives as falling curves though it sought activators and does not explain the sign; nearly all actives have a fitted effect of over 65% in size
#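 Purified B. subtilis ClpP, 10 microg/mL final in Tris/HCl pH8 with KCl, BSA, glycerol and Tween-20, cleaved an Abz/nitrotyrosine-quenched decapeptide. Fluorescence (ex 320, em 430) was read at 0 and 20 min at room temperature. Delta was normalized to 5.8 microM ADEP and DMSO/no-enzyme controls.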
# Numbers without * were called inactive; ? = inconclusive; . = not tested or not shown; [ ] = another dose, or the depositor's remark. Unless noted, the call rests on the fitted dose curve; in most records, active means well fitted curve in the direction sought with a large enough effect; inconclusive means small, poorly fitted or top-dose-only effect, or another doubt; inactive means no such curve, though single readings can be large; an effect the other way counts as inactive or inconclusive. Potency means the concentration at half of the fitted maximal effect.
SMILES,TDP1 cell CPT,TDP1 cell noCPT,TDP1 block,ClpP mod
Nc1c(C(=O)Nc2cccc(F)c2)nnn1-c1ccc2c(c1)OCCO2,-8.5%,-23.7%,-16.2%,.
CC(C)OCCCn1c(SCc2ccccc2Cl)nc2c(sc3ccccc32)c1=O,0.9%,-18.7%,2.5%,-2.6%
CCCN1C(=O)SC(CC(=O)Nc2ccccc2)C1=O (centres undefined),23.1µM*,?,2.0%,0.2%
CCOC(=O)c1c(S(=O)(=O)NCC(=O)Nc2cccc(C)n2)c(C)n(C)c1C,0.2%,8.5%,2.9%,-1.3%
CS(=O)(=O)c1ncc(Cl)c(C(=O)Nc2ccc(N3CCOCC3)cc2)n1,1.16µM*,1.12µM*,4.6%,1.1%
CC(C)(C)c1nc2ccccc2c2nnc(SCC(=O)Nc3nccs3)n12,3.26µM*,4.61µM*,4.1%,-5.6%
COc1ccc(CN(C(=O)c2oc3cc(C)ccc3c2C)C2CCS(=O)(=O)C2)cc1OC (centres undefined),-4.6%,?,.,2.2%
O=S(=O)(c1ccc2[nH]c3c(c2c1)CCCCC3)N1CCN(c2cccc(Cl)c2)CC1,18.4µM*,11.6µM*,8.5%,-19.6%
CCC(Sc1nc2ccncc2[nH]1)C(=O)Nc1cc(Cl)ccc1C (centres undefined),29.1µM*,18.4µM*,5.1%,1.4%
CC(=O)c1ccc(OC(=O)Oc2ccc(C(C)=O)cc2)cc1,-23.7%,-25.8%,.,2.0%
Nc1ccc(-c2nc3ccc([N+](=O)[O-])cc3[nH]2)cc1,?,?,0.0%,-0.7%
Cc1ccccc1NN=Nc1nc2c([nH]1)c(=O)n(C)c(=O)n2C,-16.7%,-18.9%,8.1%,-4.6%
COc1ccc(C(=O)Nc2cc(C(=O)c3ccccc3)c(C)oc2=O)cc1,13µM*,10.3µM*,8.7%,-5.5%
COc1ccc(C2CC(c3ccccc3)Oc3cc(C)cc(C)c32)cc1 (centres undefined),.,.,0.9%,.
COc1ccc(C)cc1NC(=O)c1cccc(-c2ccc(OC(C)=O)cc2)c1,-28.8%,?,-0.1%[0.0935 µM],-2.0%
O=C(c1cnc(N2CCCCC2)c2ccccc12)N1CCN(c2ccc(F)cc2)CC1,23.1µM*,16.4µM*,5.5%,-5.8%
Cc1ccc(Nc2nc(N)nc(CN3CCN(Cc4ccc5c(c4)OCO5)CC3)n2)cc1C,?,18.4µM*,7.6%,.
COC(=O)C1=C(C)N(Cc2ccccc2)C(=NCCc2c[nH]c3ccccc23)N[C@H]1c1cccc(C(F)(F)F)c1,?,16.4µM*,8.0%,-3.5%
CCOc1ccc(N(CC(=O)Nc2ccccc2CC)S(=O)(=O)c2c(C)noc2C)cc1,4.61µM*,3.66µM*,7.0%,-0.8%
CC(C)CN=c1cc(-c2ccccc2)oc2ccc(Cl)cc12,?,?,3.0%,8.5%
O=[N+]([O-])c1ccc(-c2cc3ccccc3[nH]2)cc1,?,?,.,1.0%
COc1ccc(-c2[nH]c(-c3ccccc3)nc2SCC(=O)Nc2nccs2)cc1,18.4µM*,23.1µM*,2.6%,-5.6%
COC(=O)C1=C(C)N(Cc2ccccc2)C(=NCCc2ccccn2)N[C@H]1c1cccc(F)c1,16.4µM*,?,.,-6.5%
CCOC(=O)c1ccc(CN(Cc2ccccc2C)S(=O)(=O)c2ccc(C(C)(C)C)cc2)cc1,?,18.4µM*,2.6%,0.3%
Cc1ccc(F)c(C2C3C=CCCC3(C)C(=O)N2Cc2ccccc2)c1 (centres undefined),.,.,6.2%,.
SMILES,TDP1 cell CPT,TDP1 cell noCPT,TDP1 block,ClpP mod
CC1CCc2nc(/C(C#N)=C/c3ccncc3)sc2C1 (centres undefined),18.4µM*,?,8.9%,.
COc1ccc(OCC(=O)N2CCN(S(=O)(=O)c3ccccc3[N+](=O)[O-])CC2)cc1,-4.8%,-10.2%,5.5%,.
Cc1oc(=O)c(NC(=O)c2cccc(Cl)c2)cc1C(=O)c1ccccc1,29.1µM*,20.6µM*,13.9%,-1.7%
O=C(/C=C/c1ccco1)Nc1nc(-c2ccccn2)cs1,7.31µM*,7.31µM*,7.5%,-6.8%
CCOc1ccc(N(CC(=O)NCCc2ccc(C)cc2)S(=O)(=O)c2c(C)noc2C)cc1,23.1µM*,?,3.5%,0.9%
CN(C)c1nc(NCc2ccccc2)nc(N/N=C/c2ccc(Cl)cc2Cl)n1,23.1µM*,?,2.0%,-2.1%
COc1cccc(CN(Cc2ccccc2F)S(=O)(=O)c2ccc(S(=O)(=O)NCc3ccccc3)cc2)c1,?,?,0.0%,4.2%
CCCNC(=O)c1cc(-c2ccco2)on1,9.2µM*,9.2µM*,1.0%[56.1 µM],-4.5%
CCn1c(N2CCN(CC(=O)c3ccc(OC)cc3)CC2)nc2ccccc21,-6.4%,-14.3%,5.9%,3.4%
CC(C)CCNC(=O)c1cnc2sc(N3CCCCC3)nn2c1=O,?,?,2.6%,4.1%
c1ccc(N2CCN(c3nc4cc5c(cc4s3)OCO5)CC2)cc1,-9.6%,-25.8%,1.1%,-1.9%
COc1ccc(C(=O)N2CCN(c3cccc(C)c3C)CC2)cc1S(=O)(=O)NC1CC1,?,23.1µM*,0.0%,-3.2%
Cc1ccsc1C(=O)Nc1cc(Cl)ccc1-n1cncn1,?,-21.1%,.,0.5%
Cc1ccc(N2CCN(C(=O)CCc3c(C)nc4ncnn4c3C)CC2)c(C)c1,?,?,-4.6%,0.7%
OC1(c2cccnc2)CCN(Cc2ccc3c(c2)CN(Cc2cccc4nccnc24)CCO3)CC1,-2.8%[9.04 µM],-29.1%,.,.
Cc1nnc(SCC(=O)Nc2sc3c(c2C#N)CCCC3)[nH]c1=O,4.3%,-21.2%,5.6%,-2.2%
COc1ccccc1/C=C/c1ccnc2ccccc12,?,14.1µM*,.,?
CCOC(=O)c1sc(NC(=O)CSc2nnc(Cc3ccccc3)o2)c(C#N)c1C,11.6µM*,16.4µM*,2.3%,-0.6%
COc1ccc(-c2nc3ccc(Br)cn3c2Cc2ccccc2C(F)(F)F)cc1OC,?,?,.,-8.1%
O=C(NCCn1cc(SCc2ccc(F)cc2)c2ccccc21)c1ccccc1F,?,16.4µM*,-1.3%,-2.1%
O=C(NCc1cccc(F)c1)c1ccccc1NC(=O)c1nsc2ccccc12,?,23.1µM*,2.7%,28.2µM*
Cc1ccc(-c2nnn(C(C)C(=O)N3c4ccccc4CCc4ccccc43)n2)cc1 (centres undefined),?,29.1µM*,0.0%,-23.9%
S=c1[nH]nc(-c2cc(-c3ccccc3)n[nH]2)n1/N=C/c1ccccc1,?,-12.3%,.,3.0%
